From PubChem
The list is not random: actives were taken first. Their share in the collection is about 3.1%.
dFosB act: activators of delta FosB homodimer, primary screen, biochemical, fluorescence polarization, TAMRA-CDK5 oligo, single point | purified delta FosB; percent of positive-control signal above neutral wells | activation, % at 25 µM | 340,000 compounds, 0.99% hits | AID 493131, 2011;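 active means mean activation above about 17%, with every replicate also reaching it, limit read from the data, passing the limit was not always enough; inconclusive means only one of the two conditions met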
Target sequence (P13346 whole entry, looked up): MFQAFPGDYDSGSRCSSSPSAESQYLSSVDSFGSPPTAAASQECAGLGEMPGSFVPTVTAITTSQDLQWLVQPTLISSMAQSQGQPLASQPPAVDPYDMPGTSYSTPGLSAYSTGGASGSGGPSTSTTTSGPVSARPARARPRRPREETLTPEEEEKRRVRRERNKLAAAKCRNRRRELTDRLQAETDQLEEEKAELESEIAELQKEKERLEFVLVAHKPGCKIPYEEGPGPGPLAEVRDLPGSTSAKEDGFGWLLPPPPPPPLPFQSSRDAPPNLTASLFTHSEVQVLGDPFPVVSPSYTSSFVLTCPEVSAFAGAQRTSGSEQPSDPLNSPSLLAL
RAD52 anneal inh: RAD52 DNA annealing inhibitors, primary screen, biochemical, FRET, single point, set 2; recombinant RAD52 DNA annealing, FRET fluorescence; DNA repair protein RAD52 homolog (Homo sapiens), P43351; inhibition, % at 18.7 µM; 360,000 compounds, 0.46% hits;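 active means every replicate showing at least 50% inhibition; inconclusive means mean inhibition at least 50% but not in every replicate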
RAD54 branch: inhibitors of human RAD54 branch migration, primary screen, biochemical, fluorescence, single point | 360,000 compounds, 0.14% hits | AID 602329, 2012 | RAD54 Holliday junction branch migration, FAM/BHQ fluorescence | inhibition, % at 10.4 µM | DNA repair and recombination protein RAD54-like (Homo sapiens), Q92698;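 active means mean normalized replicate activity at least 40 and at least half of replicates scoring 40 or more; inconclusive means only one of the two criteria met; inactive means mean below 40 and under half of replicates reaching 40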;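 further: 0% = median of neutral control wells and 100% = median of positive control wells; inhibitors cause a drop in the FAM fluorescence signal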
DENV2 CPE: inhibitors of DENV2 cytopathic effect, primary screen, cell-based, plate reader, single concentration | DENV2-infected cells, cytopathic effect rescue | AID 651640, 2012 | CPE inhibition, % at 9.99 µM | 350,000 compounds, 1.7% hits; in the data active means CPE inhibition above about 20%, passing the limit was not always enough; inconclusive means no clear call, values can overlap the other calls; tested in BHK-21 cells;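 further: 0% = median of neutral control wells and 100% = median of positive control wells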
AF4-AF9 inh: inhibitors of AF4 peptide binding to AF9, primary screen, biochemical, AlphaScreen, biotin-AF4 peptide, FLAG-AF9, single point. Protein AF-9 (Homo sapiens), P42568. inhibition, % at 10 µM. 350,000 compounds, 0.47% hits. AID 651704, 2012;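 active means every replicate reaching a set inhibition limit, whatever the replicate mean, cut at about 25% in these data; inconclusive means mean inhibition reaches that limit but some replicates miss it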;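 further: 0% = plate neutral control median and 100% = total signal loss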
GSIS activator: GLuc luminescence reporter in INS-1E cells, primary screen for activators of glucose-dependent secretion of insulin. 370,000 compounds, 0.61% hits. activation, % at 16.6 µM. INS-1E GLuc reporter insulin secretion, 2-3 h;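 active means lowest replicate activation of at least 40%, so every replicate reaches that level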;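 further: 0% = median of neutral control wells and 100% = median of IBMX positive control wells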
Starred values were filed as active, the others as inactive; ? = inconclusive; nt = no result given; ! = not confirmed by another sample.

SMILES | dFosB act | RAD52 anneal inh | RAD54 branch | DENV2 CPE | AF4-AF9 inh | GSIS activator
C[C@H](CO)N1C[C@H](C)[C@@H](CN(C)S(=O)(=O)c2ccccc2)Oc2ccc(NC(=O)Nc3ccc(C(F)(F)F)cc3)cc2CC1=O | nt | -10 | nt | 65* | 0 | -6
CC(=O)/C(C#N)=C1\NC(=O)C(Cc2cc(Cl)ccc2Cl)S1 (stereo unspecified) | -5 | -18 | 5 | 57* | -5 | -13
CC1CCC(C(C)C)C(OC(=O)C[n+]2cc(-c3ccc(Cl)cc3)n3c2CCCCC3)C1 (stereo unspecified) | -11 | 35 | nt | 0 | 9 | 111*
COc1ccc(S(=O)(=O)Nc2ccc3c(c2)C(=O)N([C@H](C)CO)C[C@H](C)[C@@H](CN(C)C(=O)Cc2ccccc2)OCCCC[C@@H](C)O3)cc1 | nt | -14 | 5 | 10 | -4 | 1
C=C(NC(=O)C(=C)NC(=O)c1csc(C2=NC3c4csc(n4)C4NC(=O)c5csc(n5)C(C(C)(O)C(C)O)NC(=O)C5CSC(=N5)/C(=C/C)NC(=O)C(C(C)O)NC(=O)c5csc(n5)C3(CC2)NC(=O)C(C)NC(=O)C(=C)NC(=O)C(=C)NC(=O)C(C(C)C)NC2C=Cc3c(C(C)O)cc(nc3C2O)C(=O)OC4C)n1)C(N)=O (stereo unspecified) | 17* | -6 | nt | 60* | 1 | -8
O=S(=O)(Nc1cccc(-n2cnnn2)c1)c1cccc(Cl)c1 | 1 | 9 | nt | 59* | -9 | -8
O=C(CSc1nc(C2CC2)nc2ccccc12)Nc1ccccc1N1CCOCC1 | -9 | -4 | nt | -3 | -2 | 2
COc1cccc(S(=O)(=O)Nc2ccc3c(c2)OC[C@H](C)NC[C@@H](C)[C@H](OC)CN(C)C3=O)c1 | nt | -3 | -3 | 1 | -2 | -1
CSc1cccc(NC(=O)CC2Oc3ccccc3NC2=O)c1 (stereo unspecified) | 37* | -3 | 6 | 37* | -1 | -1
O=C([C@@H]1[C@@H](CO)[C@@H]2Cn3c(cccc3=O)[C@H]1N2CC1CCCC1)N1CCc2ccccc2C1 | nt | 6 | 0 | 3 | 1 | -1
O=C(Nc1ccc(F)cc1)C(Sc1nnc2ccccn12)c1ccccc1 (stereo unspecified) | -2 | -8 | nt | -12 | 49* | -20
O=C(Nc1ccc(C(F)(F)F)cc1)N1C[C@@H]2N[C@H](C1)C2c1ccc(-c2ccccc2)cc1 (stereo partly specified) | nt | 79*! | nt | 7 | 0 | 755*!
O=C(C[C@@H]1CC[C@H]2[C@@H](COC[C@H](O)CN2C(=O)c2ccc3c(c2)OCO3)O1)NCCN1CCCCC1 | nt | -46 | -5 | 0 | 3 | 4
c1ccc(CCNCCCOc2cccc3ccccc23)cc1 | -4 | 13 | 4 | 35* | 8 | -7
OCCc1ccc(NCCc2cccs2)cc1 | nt | -4 | 1 | 21* | 3 | 9
C[C@@H]1CN([C@@H](C)CO)C(=O)c2cccc(NC(=O)c3nc4ccccc4s3)c2O[C@@H]1CN(C)C(=O)NC1CCCCC1 | nt | 2 | 7 | 17 | 6 | -23
COc1cccc(-c2sc3cc(OC)c(OC)cc3c2-c2ccc(OCCN3CCCCC3)cc2)c1 | 34* | nt | -1 | nt | nt | nt
O=C(NCc1ccco1)C1CCCN(c2ncnc3c2nc2n3CCCCC2)C1 (stereo unspecified) | 4 | -10 | 5 | 25* | 3 | -10
CCOC(=O)c1ccc(NC(=O)c2nc[nH]c2C(=O)NC[C@@H](C)O)cc1 | nt | -2 | 1 | -1 | -1 | 14
CNc1nc(N/N=C/c2cc([N+](=O)[O-])ccc2F)nc(Nc2ccccc2)n1 | 94* | -13 | -4 | 0 | -5 | 34
C/C=C/c1ccc2c(c1)O[C@@H](CN(C)C(C)=O)[C@@H](C)CN([C@@H](C)CO)S2(=O)=O | nt | 7 | -5 | -4 | -3 | 9
Cc1cccc(S(=O)(=O)N2C[C@@H]3N[C@H](C2)C3c2ccc(-c3cccc(C#N)c3)cc2)c1 (stereo partly specified) | nt | 54*! | nt | 2 | -1 | -28
CCOc1ccc(NC(=O)COC(=O)c2ccc3c(c2)OCO3)cc1 | 1 | 2 | 1 | -8 | -4 | 12
O=C(NC[C@H]1CC[C@H]2[C@H](CN2Cc2cccc(Cl)c2)O1)C1CCOCC1 | nt | -18 | nt | 58* | -4 | nt
CO[C@H]1CN(C)C(=O)c2cc(NC(=O)C3CCC3)ccc2OC[C@@H](C)N(Cc2ccccn2)C[C@H]1C | nt | nt | nt | nt | nt | 5
